# Reference: PubChem BioAssay
# Several values for one entry are separate records, joined by “and”; a condition that tells them apart may be missing. Equal values may be shown once. Values without a mark were called inactive. Activity calls are given as the source filed them.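 Rule for the calls: active = thallium flux through the channel raised or lowered by more than 3 SD from vehicle-only wells, actives on both sides; inactive = the rest.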
# Experiments:
# Test in all cases: BK channel mutant inhibitors and activators – cell-based, U2OS BacMam, thallium flux, beta subunits, selectivity assay, profiling panel (AID 1259406);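 note: initial slope of Thallos dye fluorescence rise after thallium is added; log ratio against the mean of 0.3% DMSO vehicle wells on the same plate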
# F380Y/beta2Delta = conditions: U2OS BacMam BK variants, at 30 µM
# F380Y/beta4 = conditions: U2OS BacMam BK variants, at 30 µM
# [1] = molecular target: Calcium-activated potassium channel subunit alpha-1 (Homo sapiens) + Leucine-rich repeat-containing protein 26 (Homo sapiens) (UniProt Q12791+Q2I0M4); conditions: U2OS BacMam BK variants, F380Y/Slo1WT/gamma1, at 30 µM
# Sequence of Calcium-activated potassium channel subunit alpha-1 (Homo sapiens) + Leucine-rich repeat-containing protein 26 (Homo sapiens) (Q2I0M4 whole entry, looked up, one chain of several): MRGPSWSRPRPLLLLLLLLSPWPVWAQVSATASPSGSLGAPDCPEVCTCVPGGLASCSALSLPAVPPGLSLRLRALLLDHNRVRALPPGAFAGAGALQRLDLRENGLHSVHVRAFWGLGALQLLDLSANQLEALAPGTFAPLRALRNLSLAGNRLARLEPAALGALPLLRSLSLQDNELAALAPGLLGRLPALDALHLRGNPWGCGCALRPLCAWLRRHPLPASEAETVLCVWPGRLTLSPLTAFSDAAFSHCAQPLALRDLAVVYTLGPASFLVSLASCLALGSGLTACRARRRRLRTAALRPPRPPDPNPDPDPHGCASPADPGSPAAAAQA
# R275C = conditions: U2OS BacMam BK variants, at 30 µM
# R275C/beta1 = conditions: U2OS BacMam BK variants, at 30 µM
# R275C/beta2Delta = conditions: U2OS BacMam BK variants, at 30 µM
# R275C/beta4 = conditions: U2OS BacMam BK variants, at 30 µM
# R275C/Slo1WT/beta2 = conditions: U2OS BacMam BK variants, at 30 µM
SMILES,log fold change Tl+ flux (F380Y/beta2Delta),log fold change Tl+ flux (F380Y/beta4),log fold change Tl+ flux [1],log fold change Tl+ flux (R275C),log fold change Tl+ flux (R275C/beta1),log fold change Tl+ flux (R275C/beta2Delta),log fold change Tl+ flux (R275C/beta4),log fold change Tl+ flux (R275C/Slo1WT/beta2)
C[C@H]1COc2c(C3(N)CC3)c(F)cc3c(=O)c(C(=O)O)cn1c23,-0.0452,-0.037,0.00396,-0.0195,-0.0326,-0.0136,-0.0013,-0.0265
CC1(C)O[C@@H]2C[C@H]3[C@@H]4C[C@H](F)C5=CC(=O)C=C[C@]5(C)[C@@]4(F)[C@@H](O)C[C@]3(C)[C@]2(C(=O)CO)O1,0.13 (active),0.186 (active),0.0484,0.0785,0.14 (active),0.157 (active),0.0574,0.0265
CCOC(=O)[C@H](CCc1ccccc1)N[C@@H](C)C(=O)N1[C@H](C(=O)O)C[C@@H]2CCC[C@@H]21,0.0153 and 0.0206,0.00789 and 0.00803,-0.0126 and 0.00594,0.0107 and 0.01,-0.0118 and -0.0507,-0.0152 and 0.00655,0.00822 and 0.0154,-0.0515 and 0.000239
Nc1nc(F)nc2c1ncn2[C@@H]1O[C@H](CO)[C@@H](O)[C@@H]1O,0.0109,-0.0895,-0.000905,-0.0205,-0.0181,-0.00769,-0.0294,-0.0303
COc1cc(C(=O)NS(=O)(=O)c2ccccc2C)ccc1Cc1cn(C)c2ccc(NC(=O)OC3CCCC3)cc12,0.327 (active),0.428 (active),0.314 (active),-0.0565,0.581 (active),0.38 (active),0.546 (active),0.0699
Cn1nnc2c(C(N)=O)ncn2c1=O,-0.0261,-0.0309,0.0144,-0.00524,-0.0169,0.0357,-0.0137,0.06
CC(Cc1ccccc1)(NC(=O)CN)c1ccccc1 (centres undefined),0.0679,0.0357,-0.0139,0.0158,0.0479,0.036,0.0184,-0.037
Nc1nc2c(ncn2CCC(CO)CO)c(=O)[nH]1,-0.015,-0.0159,-0.013,0.00432,0.00335,0.0147,-0.0144,-0.0115
C[C@@H]1C[C@H]2[C@@H]3CCC4=CC(=O)C=C[C@]4(C)[C@@]3(F)[C@@H](O)C[C@]2(C)[C@H]1C(=O)CO,0.0651,0.0601,0.0369,-0.061,0.178 (active),0.0622,0.0336,0.0113
CN1[C@@H]2CC[C@H]1CC(OC(=O)c1c[nH]c3ccccc13)C2 (some centres undefined),0.0725,0.0611,-0.0185,-0.064,0.026,0.045,0.0432,0.00303
Clc1ccc2nsnc2c1NC1=NCCN1,-0.0575,-0.0136,0.00637,0.0392,0.0375,-0.063,0.0661,0.00517
CC(Oc1c(Cl)cccc1Cl)C1=NCCN1 (centres undefined),-0.00369,0.0154,0.00177,-0.0395,0.0393,0.00761,0.0269,0.0415
OCCOCCN1CCN(C2=Nc3ccccc3Sc3ccccc32)CC1,0.0505,0.186 (active),0.0336,-0.011,0.15 (active),0.106 (active),0.142 (active),-0.027
COCc1c(C(C)C)nc(C(C)C)c(/C=C/[C@@H](O)C[C@@H](O)CC(=O)O)c1-c1ccc(F)cc1,0.143 (active),0.268 (active),0.103 (active),0.0107,0.391 (active),0.192 (active),0.207 (active),0.0728
CCOC(=O)c1ncn2c1CN(C)C(=O)c1cc(F)ccc1-2,-0.0461,-0.0546,-0.0345,0.00689,0.00279,0.0168,0.000313,0.022
O=C1CCc2ccc(OCCCCN3CCN(c4cccc(Cl)c4Cl)CC3)cc2N1,-0.00576,0.0383,-0.0185,-0.0555,0.056,0.0181,0.0353,0.0373
Oc1ccc(C2CNCCc3c2cc(O)c(O)c3Cl)cc1 (centres undefined),0.057,0.0586,0.0552,-0.0214,0.0235,0.0656,0.0211,0.0233
CC(C)(C)C(O)/C=C/c1ccc2c(c1)OCO2 (centres undefined),-0.034,0.0193,0.00833,-0.0106,0.0195,-0.0731,-0.0258,-0.0107
CC(C)c1nc(CN(C)C(=O)N[C@H](C(=O)N[C@@H](Cc2ccccc2)C[C@H](O)[C@H](Cc2ccccc2)NC(=O)OCc2cncs2)C(C)C)cs1,-0.548 (active),-0.505 (active),-0.199 (active),-0.232 (active),0.0641,-0.208 (active),-0.0726,0.0476
C[C@H](NC(CCc1ccccc1)C(=O)O)C(=O)N1CCC[C@H]1C(=O)O (some centres undefined),0.0235,0.0162,-0.0317,-0.0419,0.0208,0.0297,0.0258,0.0874 (active)
C#C[C@]1(O)CC[C@H]2[C@@H]3CCc4cc(OC)ccc4[C@H]3CC[C@@]21C,-0.0353,0.0115,-0.0403,-0.0453,0.019,-0.00738,0.00852,-0.04
CCc1c(C)[nH]c2c1C(=O)C(CN1CCOCC1)CC2 (centres undefined),0.0445,-0.00138,-0.0511,0.0162,-0.0312,0.0494,-0.0175,0.00393
Cc1[nH]c(=O)c(C#N)cc1-c1ccncc1,-0.015,-0.0201,0.0127,-0.0168,-0.000763,0.0393,0.0209,0.0443
CCN1CCCC1CNC(=O)c1cc(S(=O)(=O)CC)c(N)cc1OC (centres undefined),0.0211,0.00308,-0.0597,-0.0334,0.00406,-0.0411,-0.0037,0.0112
C[C@@H]1C[C@H]2[C@@H]3C[C@H](F)C4=CC(=O)C(Cl)=C[C@]4(C)[C@@]3(F)[C@@H](O)C[C@]2(C)[C@@]1(O)C(=O)CO,-0.0145,0.131 (active),0.0637,0.0158,0.354 (active),0.0934,0.148 (active),0.0468
NC(=O)OCC(COC(N)=O)c1ccccc1,0.0149,0.0205,0.0713,-0.054,0.0281,0.019,-0.0181,0.0103
Cc1nc2ccc(CN(C)c3ccc(C(=O)N[C@@H](CCC(=O)O)C(=O)O)s3)cc2c(=O)[nH]1,-0.00369,0.0379,-0.00311,-0.0146,0.00396,-0.00877,-0.00369,-0.0401
C#C[C@]1(O)CC[C@H]2[C@@H]3CCc4cc(O)ccc4[C@H]3CC[C@@]21C,-0.0272,–,0.0947 (active),-0.0326,0.0956,0.155 (active),–,–
NCC1CCC(C(=O)Oc2ccc(CCC(=O)O)cc2)CC1 (centres undefined),-0.0278,-0.00261,0.0182,-0.0458,0.036,0.00228,-0.0367,-0.00395
CCCc1c(OCCCCc2nn[nH]n2)ccc(C(C)=O)c1O,0.0962 (active),–,0.186 (active),0.0659,0.282 (active),0.193 (active),–,–
